Consider nine compounds from PubChem BioAssay (NCI).

Test in all cases: NCI-60 one-dose screen, 48 h (100 = growth as untreated, 0 = no growth, -100 = all killed)
Common to all, as to details: 10 µM unless noted

Test [1] has as its system DU-145 prostate.
Test [2] has as its system K-562 leukemia.
For test [3], the system named is MALME-3M melanoma.
The test system of test [4] is MDA-MB-231 breast.
Test [5] relates to SF-268 CNS.
Test [6] relates to SF-295 CNS.
Test [7] deals with SF-539 CNS.
In test [8] the test system is M14 melanoma.
Test [9] concerns HCT-15 colon.
Test [10] relates to HT29 colon.
Test [11] relates to SNB-75 CNS.
The test system of test [12] is SNB-19 CNS.
The subject of test [13] is U251 CNS.
The test system of test [14] is PC-3 prostate.
The subject of test [15] is SK-MEL-5 melanoma.
Test [16] relates to UACC-62 melanoma.
Test [17] deals with LOX IMVI melanoma.
Test [18] has as its system SK-MEL-28 melanoma.

This is part of a sample that, as a whole, favours compounds with a hit. Of some 83,000 tested, about 20% had one in any assay.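 A percent growth of 40 corresponds to 60% growth inhibition; 0 means no net growth; -100 means all cells died. Active threshold: below 10.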 A number with no mark means an inactive call. Calls of active or inactive are those of the source.

In the case of `CC(C)c1ccc(/C=N/Nc2nc3ccccc3s2)cc1`, the growth in test [1] was 101%; in [2], 85.5%; in [3], 62.9%; in [4], 81.6%; in test [5], 99.2%; in [6] it was 98.5%. Further, the growth in [7] is 103%; in test [8], 94.5%; in [9], 83.9%; in test [10] it was 78.8%; in test [11] it was 103%; in test [12], 97.7%. The growth is 80.8% in [13]; 77.9% in test [14]; 91.6% in [15]; 87% in [16]; 89.1% in test [17]; 108% in test [18].

`COc1cc2c3c(c1)nc(C)n3CCC2`: the growth was 109% in test [1]; 98.8% in test [2]; 110% in [3]; 107% in test [4]; 107% in test [5]; 95.8% in test [6]. Besides, the growth in [7] was 97.9%; in test [8] it was 100%; in [9], 98.2%; in [10], 97.2%; in test [11], 83.4%; in test [12] it was 101%. Besides, the growth is 91.9% in test [13]; 90.1% in test [14]; 97.4% in test [15]; 100% in [16]; 92.7% in test [17]; 106% in test [18].

On to `COc1ccc(C2OC(c3cc(-c4cc5ccccc5o4)nn3-c3ccccc3)=NN2C(C)=O)cc1` (configuration not stated), for which the growth in test [1] was 101%; in test [2] it was 93.1%; in [3], 107%; in [4] it was 95.9%; in [5], 97.7%; in test [6] it was 100%. For the same compound, the growth was 98.6% in [7]; 99% in test [8]; 97.2% in test [9]; 93.3% in test [10]; 87.5% in test [11]; 91.3% in test [12]. Also, the growth was 96.2% in [13]; 88.9% in test [14]; 8.69% (active) in test [15]; 86.9% in test [16]; 85.5% in test [17]; 109% in [18].

Take `C=C1C(=O)O[C@H]2[C@H]1CC/C(CNC(=O)c1cc3cc(OC)ccc3[nH]1)=C\CC[C@@]1(C)O[C@@H]21`: the growth in test [1] was -92% (active); in test [2] it was -3.44% (active); in [3] it was -61.6% (active); in [4] it was -55.5% (active); in test [5], -39.3% (active); in test [6] it was 37.6%. Further, the growth in test [7] is -60.6% (active); in test [8], -42.4% (active); in [9] it was -78.4% (active); in test [10], -70.9% (active); in test [11] it was 51.4%; in [12] it was 44%. In addition, the growth in test [13] was 14.5%; in [14], -52.5% (active); in [15] it was -39.2% (active); in [16] it was -66.1% (active); in [17], -93.5% (active); in [18], -59.3% (active).

With `CC1(/C=N/NC(N)=S)NC(=O)NC1=O` (configuration not stated), the growth in test [1] is 107%; in [2], 89.4%; in test [3] it was 107%; in [4] it was 99.2%; in test [5], 102%; in test [6] it was 108%. Further, the growth in test [7] is 110%; in [8], 103%; in test [9] it was 104%; in test [10], 93.3%; in test [11], 90.6%; in test [12], 108%. Further, the growth in test [13] was 94.5%; in [14], 93%; in test [15], 100%; in test [16], 95.6%; in test [17], 101%; in test [18] it was 117%.

Regarding `COC(=O)[C@]12CC[C@@H](C)[C@H](C)[C@@H]1C1=CC[C@@H]3[C@@]4(C)C(C#N)=CC(C)=C4CC[C@@]3(C)[C@]1(C)CC2`, the growth in test [1] is 99.3%; in [2] it was 84.5%; in [3], 87.5%; in test [4], 85.4%; in test [5], 85.3%; in [6], 85.4%. Further, the growth in test [7] was 91.8%; in [8], 77.2%; in test [9], 89.5%; in test [10], 73.7%; in [11], 84.5%; in [12] it was 96.3%. Further, the growth in [13] was 87.2%; in test [14], 68.9%; in test [15], 86.3%; in test [16] it was 69.3%; in test [17], 92.1%; in [18], 91.4%.

In the case of `O=C1CSC(c2c(F)cccc2Cl)N1NC(=O)C(O)(c1ccccc1)c1ccccc1` (configuration not stated), the growth was 108% in [1]; 80.3% in test [2]; 82.1% in test [3]; 93% in test [4]; 112% in test [5]; 94.3% in test [6]. Besides, the growth in test [7] is 100%; in test [8], 94.5%; in [9] it was 102%; in test [10] it was 95.9%; in test [11], 82.9%; in test [12], 98.4%. For the same compound, the growth in test [13] is 95.7%; in [14] it was 95.5%; in test [15], 89.5%; in test [16] it was 82.8%; in test [17] it was 94.2%; in [18] it was 107%.

For the compound `Cc1cc(O)c2c(c1)C1OC(=O)CCCCCN1C1=C2C(=O)c2cccc(OC3CC(O)C(O)C(C)O3)c2C1=O` (configuration not stated), the growth was 57.2% in test [1]; 28.3% in [2]; 40.6% in test [3]; 32.7% in test [4]; 90.8% in test [5]; 93.9% in test [6]. Moreover, the growth in test [7] was 83.5%; in test [8], 66.6%; in test [9], 46.1%; in test [10], 93.7%; in test [11], 117%; in [12], 97.1%. The growth in test [13] was 63.1%; in test [14], 87.2%; in [15], 86.9%; in test [16], 89.5%; in test [17], 34.3%; in test [18], 75.8%.

Regarding `Cc1cc2c3c(cccc3c1)C(=O)c1ccccc1-2`, the growth in test [1] was 98.9%; in test [2] it was 98.8%; in test [3] it was 90.8%; in test [4], 92.6%; in [5] it was 92%; in test [6], 103%. The growth in [7] was 97.2%; in [8] it was 92.6%; in [9] it was 93.5%; in [10], 94.9%; in [11], 111%; in test [12], 97.8%. Also, the growth in test [13] is 98.8%; in test [14], 93.6%; in test [15] it was 95.2%; in test [16], 85.1%; in test [17], 86.8%; in [18], 105%.
